Experimental data from article PMC5540273 (PLoS ONE, 2017).

Experiments:
Settings in all cases: concentration: 1 μM, replicates: in singlicate; n = 1
TTK = test system: TTK
TXK = test system: TXK
[1] = test system: TYK2(JH1domain-catalytic)
[2] = test system: TYK2(JH2domain-pseudokinase)
TYRO3 = test system: TYRO3
ULK1 = test system: ULK1
ULK2 = test system: ULK2
ULK3 = test system: ULK3
VEGFR2 = test system: T1, VEGFR2
T1 construct: gene KDR

VPS34 = test system: T2, VPS34
T2 construct: gene PIK3C3

VRK2 = test system: VRK2
WEE1 = test system: WEE1
WEE2 = test system: WEE2
WNK1 = test system: WNK1
WNK2 = test system: WNK2
WNK3 = test system: WNK3
WNK4 = test system: WNK4
YANK1 = test system: T3, YANK1
T3 construct: gene STK32A

YANK2 = test system: T4, YANK2
T4 construct: gene STK32B

YANK3 = test system: T5, YANK3
T5 construct: gene STK32C
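Note: KINOMEscan kinase panel screen.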

Compound	%Inh (TTK) [%]	%Inh (TXK) [%]	%Inh [1] [%]	%Inh [2] [%]	%Inh (TYRO3) [%]	%Inh (ULK1) [%]	%Inh (ULK2) [%]	%Inh (ULK3) [%]	%Inh (VEGFR2) [%]	%Inh (VPS34) [%]	%Inh (VRK2) [%]	%Inh (WEE1) [%]	%Inh (WEE2) [%]	%Inh (WNK1) [%]	%Inh (WNK2) [%]	%Inh (WNK3) [%]	%Inh (WNK4) [%]	%Inh (YANK1) [%]	%Inh (YANK2) [%]	%Inh (YANK3) [%]
Cl.Oc1ccc(-c2nc(-c3ccccc3)[nH]c2-c2ccncc2)cc1 [SB-428218]	0	8	100	67	0	8	0	6	0	0	64	64	8	0	0	0	60	8	0	21
Cc1ccc(NC(=O)Nc2cccc(Cl)c2)cc1-c1ccc(C(=O)Nc2ccncc2)cc1 [GSK1398468]	0	0	0	26	0	11	0	5	16	0	0	2	21	7	0	18	24	10	0	0
O=C1NC(=O)C(N2CCc3ccccc32)=C1c1ccccc1Cl [SB-373598]	65	28	0	0	0	61	6	39	2	16	0	6	9	0	2	22	75	13	16	20
Cn1cncc1-c1ccc2ncnc(Nc3ccc(OCc4ccccc4)cc3)c2c1 [GW320571]	19	34	29	0	3	25	0	14	0	23	0	16	14	1	15	3	0	94.2	16	7
O=S(=O)(c1ccc(-c2ccnc3[nH]ccc23)cc1)N1CCCC1 [GSK846226]	20	9	62	20	0	19	0	27	15	46	0	8	2	5	7	3	0	11	0	0
